# Hits are enriched below; roughly 19% of the tested compounds scored in any of these assays.
# DT40 TDP1 CPT: growth inhibition of DT40 Tdp1-/-;hTDP1 cells with camptothecin (screen for TDP1 inhibitors). chicken DT40 Tdp1-/-;hTDP1 cells + 20 nM CPT, ATP luminescence, 48 h. Potency, µM (doses to about 46.2 µM), inactives show top-dose activity change, negative = growth inhibition, hits mostly inhibitors. 420,000 compounds, 12% hits. AID 686979; also: potency is read from the fitted curve at half-maximal effect; nearly all actives have a fitted effect of over 55% in size
#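 Cell growth measured by CellTiter-Glo luminescence after a minimum 48 h, 37 C compound exposure with 20 nM CPT in Tdp1-knockout DT40 cells stably expressing hTDP1, seeded 400/well; qHTS titration format.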
# IL1B secr inh: inhibitors of inflammasome signaling (IL-1 beta secretion); THP-1 LPS/ATP IL-1B secretion, AlphaLISA, 16 h; active compounds read low; activity change, % at 57.5 µM; 360,000 compounds, 4.7% hits; in the data active = activity change below about -50%; inconclusive = mostly about -30% to -49%
#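 Secreted IL-1B measured by AlphaLISA bead assay after 16 h compound exposure of THP-1 cells; compounds (final up to 57.5 uM) added 1 h before LPS (250 ng/mL) and ATP (1.25 mM) stimulation; lower signal means less secretion.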
# HT1080NT lethal: kills 2HG-producing HT-1080-NT fibrosarcoma cells; HT-1080-NT fibrosarcoma viability, CellTiter-Glo ATP luminescence, 48 h; Potency, µM (top dose mostly 46.1 µM), for inactives: at the highest dose activity, negative = less viability, most hits filed as cytotoxic; 360,000 compounds, 1.6% hits; AID 686970;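 also: NT is the 2HG producing partner of a matched IDH1 knockdown line; potency is read from the fitted curve at half-maximal effect; 0% = DMSO-treated cells and -100% = media-only wells without cells; nearly all actives have a fitted effect of over 55% in size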
#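 Viability of the 2HG-overproducing fibrosarcoma line after 48 hours of compound exposure at 37 degrees C was determined by luminescence with CellTiter-Glo, and concentration-effect curves were then fitted and categorized.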
# HT1080 IDH1KD tx: kills HT-1080 cells with IDH1 knockdown | AID 686971 | HT-1080 IDH1 knockdown viability, ATP luminescence, 48 h | 360,000 compounds, 2% hits | Potency, µM (doses to about 46.1 µM), without a hit: top-dose activity, negative = toxicity, most hits filed as cytotoxic;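 also: potency is read from the fitted curve at half-maximal effect; 0% = DMSO wells and -100% = cell-free medium wells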
#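 CellTiter-Glo luminescence after 48 h compound exposure at 37 degrees C of IDH1-knockdown HT-1080 cells in 5% FBS RPMI. %Activity scaled between DMSO wells and cell-free media wells, with curves fitted and assigned curve classes.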
# ELG1 repair inh: blocks ELG1-dependent DNA repair in HEK293T cells. Potency, µM (highest dose often 46.1 µM), for inactives: top-dose activity change, negative = inhibition, most hits filed as inhibitors. 330,000 compounds, 2.3% hits. AID 504467. HEK293T ELG1-luciferase reporter, luminescence, 16 h; DNA damage induced by 5-fluorouridine; also: potency is read from the fitted curve at half-maximal effect; nearly all actives have a fitted effect of over 55% in size
#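 Cells (2,000 per well) received 5-fluorouridine plus test compound or DMSO and were incubated 16 hr at 37 °C, 5% CO2. Luciferase activity was read by luminescence 30 min after ONE-Glo addition; signal suppression marked inhibition of damage-induced ELG1 function.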
# DT40 TDP1 no CPT: qHTS for Inhibitors of human tyrosyl-DNA phosphodiesterase 1 (TDP1): qHTS in cells in absence of CPT; DT40 Tdp1-/- hTDP1 cells, no CPT, ATP luminescence, 48 h; Potency, µM (doses to about 46.2 µM), without a hit: at the top dose activity change, negative = growth inhibition, hits mostly inhibitors; 420,000 compounds, 15% hits; AID 686978, 2013; also: potency is read from the fitted curve at half-maximal effect; nearly all actives have a fitted effect of over 55% in size
#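 Readout: luminescence from CellTiter-Glo after 30 min in the dark at RT. Cells: DT40 Tdp1-/- with stable hTDP1, 400/well. Exposure: compounds alone, ≥48 hr, 37 °C.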
# Starred values were filed as active, the others as inactive; i = inactive; ? = inconclusive; · = not tested or not shown; [ ] = dose if it differs, or a comment. Unless noted, calls follow the shape of the dose curve; as a rule, active = well fitted curve in the direction sought with a large enough effect; inconclusive = small, poorly fitted or top-dose-only effect, or another doubt; inactive = no such curve, though single readings can be large; an effect the other way counts as inactive or inconclusive. Unless noted, % is scaled to controls: 0 for no effect and ±100 for the full control effect.
SMILES,DT40 TDP1 CPT,IL1B secr inh,HT1080NT lethal,HT1080 IDH1KD tx,ELG1 repair inh,DT40 TDP1 no CPT
COc1cc(C(=O)N(C(C)C)C2CCCCC2)cc(OC)c1OC,11.6µM*,20.5,2.0%,2.4%,·,10.3µM*
O=S1(=O)c2cccc3cccc(c23)N1Cc1nnc(-c2ccccc2Br)o1,14.6µM*,-21.4,-1.1%,?,23.1µM*,18.4µM*
COc1ccc(OC)c(CCNC(=O)c2c(C)oc3ncn(C)c(=O)c23)c1,-22.2%,·,·,·,·,-3.9%
OCC1(Cc2ccc(F)cc2F)CCCN(CCCc2ccccc2)C1 (stereo not given),?,-55.0*,-1.7%,-7.2%,-3.9%,14.6µM*
CCCn1c(=N)n(CC(O)COc2ccc(C)cc2)c2ccccc21 (stereo not given),4.61µM*,·,16.4µM*,16.4µM*,?,5.17µM*
COc1ccc(CCNC(=O)c2ccncc2)cc1OC,-5.9%,12.9,11.0%,4.7%[9.24 µM],-3.8%,-13.6%
COc1ccc(-c2nc(-c3ccccc3)nc(N3CCN(C)CC3)c2C#N)cc1,?,-20.6,4.5%,0.0%,20.6µM*,?
CCc1nc2sc3ccccc3c(=O)c2c(=O)n1CCOC,-28.7%,-7.4,-12.6%,-0.8%,8.6%,?
COc1ccc(CCNC(=O)C2CC(c3cccc(F)c3)=NO2)cc1 (stereo not given),-8.0%,17.9,12.1%,9.9%,26.6%,-16.9%
COc1ccc(-c2cc(C3CCN(C(=O)OC(C)(C)C)CC3)[nH]n2)cc1,?,-83.6*,-6.9%,-10.2%,-20.1%,?
O=C(Nc1ccc2c(c1)CCC2)c1ccc(F)cc1,7.5%,-16.5,4.4%,0.0%,?,6.2%
CC(C)NC(=O)c1ccc2c3n(nc2c1)-c1ccccc1CO3,?,0.0,?,?,?,20.6µM*
CCN(CC)CC(=O)Nc1c(C#N)cnn1-c1ccccc1,12.9%,25.1,13.3%,5.9%,12.2%,13.2%
Cc1cc(N2CCC(C)CC2)nc2ccc(NC(=O)CCC(=O)N3CCN(c4cccc(C(F)(F)F)c4)CC3)cc12,3.26µM*,·,·,·,·,2.31µM*
COc1ccc(C(=O)CC(=O)C(=O)Nc2ccc(Cl)cc2)cc1,?,2.6,-1.6%,?,?,20.6µM*
CC1CCC(NC(=O)C2CCC(CNc3c(N4CCCCC4)c(=O)c3=O)CC2)CC1 (stereo not given),?,-9.4,9.8%,2.2%,-13.6%,?
O=C(c1ccco1)N1CCN(C(=O)c2ccc(CS(=O)c3ccc(Cl)cc3)o2)CC1 (stereo not given),3.7%,13.1,24.4%,11.7%,5.4%,23.4%
O=C(CSc1nc(=O)n(Cc2ccco2)c2c1CCC2)NCc1ccc(Cl)cc1,3.4%,·,·,·,·,-21.6%
COc1ccccc1C(=O)N/N=C/c1c[nH]c2ccccc12,-4.6%,6.8,-0.2%,-1.7%,2.8%,-18.6%
COC(=O)N/N=C/c1c(C)c(C(=O)c2ccc(F)cc2)n2ccccc12,?,4.3,-0.6%,?,23.1µM*,?
O=C(Nc1ccc(F)c(Cl)c1)c1cc(C2CCCCN2C(=O)CCc2ccccc2)on1 (stereo not given),14.6µM*,-19.5,-1.5%,-15.3%,·,?
CC(/C=N\NC(=O)c1ccc(C)nc1)=C\c1ccccc1,0.4%,-7.7,21.6%,6.8%,28.3%,-13.9%
CCOc1ccc(C2CC=C(C(C)=O)CN2S(=O)(=O)c2ccc(C)cc2)cc1 (stereo not given),23.1µM*,-2.9,-10.9%,?,·,23.1µM*
O=C(/C=C/c1ccc(Cl)cc1)Nc1nccs1,-29.4%,14.0,-2.2%,-23.9%,?,?
CCN(CC)C(=O)c1cccc(-c2csc(C(O)c3cccc(OC)c3)n2)c1 (stereo not given),23.1µM*,-17.5,?,?,·,4.61µM*
SMILES,DT40 TDP1 CPT,IL1B secr inh,HT1080NT lethal,HT1080 IDH1KD tx,ELG1 repair inh,DT40 TDP1 no CPT
CC1CCN(S(=O)(=O)c2ccc3nc(Nc4cccc(F)c4)ccc3c2)CC1,20.6µM*,·,·,·,·,20.6µM*
CN(C)C(=O)c1ccc(-c2nccc(NCc3cccnc3)n2)cc1,11.5%,·,·,·,·,1.6%
CN1CCN(C(=S)NC(CC(=O)c2ccccc2)c2ccccc2)CC1 (stereo not given),-6.9%,-51.8*,0.9%,-14.6%,8.0%,-29.8%
COc1ccc2cc(CN(CC3CCCO3)C(=O)Nc3ccccc3)c(=O)[nH]c2c1 (stereo not given),?,?,-3.6%,-1.4%,18.3µM*,-13.2%
C[C@@]12C(=O)Nc3ccc(Cl)cc3C(=O)N1[C@H]1c3ccccc3OC[C@@H]1[C@@H]2c1ccccc1,?,?,-21.3%,-24.2%,-1.6%,?
CCOC(=O)c1[nH]c2ccc(OC)cc2c1NC(=O)c1cccc(OC)c1,23.1µM*,-16.0,-1.3%,-1.5%,13µM*,?
NNC(=O)CNC(c1ccccc1)c1cc(Br)ccc1N (stereo not given),8.3%,-72.2*,-28.7%,?,9.9%,-13.4%
Cc1c(C(=O)O)sc2nc3n(c(=O)c12)CCC3,-28.3%,-3.1,13.1%,21.6%,13.6%,?
C[C@H](O)CNC(=O)c1[nH]cnc1C(=O)N[C@@H](C)c1ccccc1,-2.3%,14.1,1.6%,16.4%,·,-12.3%
COc1cccc(C(=O)Nc2cccc(-c3ccccc3)c2)c1,?,6.2,0.8%,-4.5%,6.2%,?
COc1ccc(-c2nnn(CC(=O)N(Cc3ccccc3Cl)C(C(=O)NCC3CCCO3)c3ccco3)n2)cc1 (stereo not given),?,5.5,0.2%,8.9%,-4.5%,18.4µM*
CCN(CC)c1c(C)nc2ccc(C(=O)Nc3cc(-c4ccccc4)ccc3OC)cn12,?,?,?,?,·,18.4µM*
O=C(c1[nH]c(C(F)(F)F)nc1-c1ccccc1)N1CCCN(Cc2ccc(F)cc2)CC1,3.2%,5.8,16.8%,17.7%,·,11.1%
CC(C)NC(=O)N1CCC2(CC1)CCN(C(=O)c1cc(C(F)(F)F)cc(C(F)(F)F)c1)CC2,-26.7%,·,·,·,·,?
COC(=O)C1CCN(Cc2ccc3c(c2)CN(C(=O)c2ncc(C)[nH]2)CCO3)CC1,3.3%[9.04 µM],·,·,·,·,-12.8%

# Source: PubChem (National Center for Advancing Translational Sciences (NCATS))
